High-throughput results deposited in PubChem by National Center for Advancing Translational Sciences (NCATS).
Sfp inh – inhibitors of Bacillus subtilis Sfp phosphopantetheinyl transferase; Q9F4F7; Biochemical Sfp PPTase activity, qHTS; Potency, µM, most hits filed as inhibitors; 310,000 compounds, 3.5% hits; AID 1490;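 also: the enzyme is Sfp with the accession as filed and its product quenches rhodamine fluorescence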
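Fluorescence-quenching assay with 15 nM Sfp, 5 uM rhodamine-CoA and 12.5 uM BHQ-2-labelled ybbR peptide in pH 7.6 Hepes/MgCl2 buffer. Enzyme was pre-incubated with compound for 15 min at room temperature. Rate was taken from the 30-min fluorescence change (525/598 nm).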
PLK1 PBD block – blocks phosphopeptide binding to human PLK1 polo-box domain; Potency, µM, most hits filed as inhibitors; Plk1 PBD binding of FITC phosphopeptide, fluorescence polarization; 360,000 compounds, 2.8% hits; P53350; also: series mostly up to about 57 µM; nearly all actives have a fitted effect of over 65% in size
JMJD2A Tudor inh – JMJD2A Tudor domain (human) inhibition; O75164; AlphaScreen JMJD2A-Tudor / H3K4me3 peptide binding; Potency, µM (doses to about 114 µM), most hits filed as inhibitors; 390,000 compounds, 4.4% hits; AID 504339; also: nearly all actives have a fitted effect of over 50% in size
HP1b chromo inh – HP1-beta chromodomain-methylated histone interaction inhibition. 390,000 compounds, 0.56% hits. AID 540317. AlphaScreen HP1-beta / biotin-H3K9me3 peptide binding. Potency, µM (highest dose often 114 µM), most hits filed as inhibitors; also: nearly all actives have a fitted effect of over 70% in size
Target sequence (P83916 whole entry, looked up): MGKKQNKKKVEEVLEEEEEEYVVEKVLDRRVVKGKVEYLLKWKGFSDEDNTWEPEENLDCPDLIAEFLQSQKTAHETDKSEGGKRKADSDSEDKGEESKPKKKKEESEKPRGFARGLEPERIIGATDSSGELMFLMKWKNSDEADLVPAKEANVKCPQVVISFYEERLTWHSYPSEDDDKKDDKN
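Compound inhibition of the preformed complex between 50 nM HP1-beta and 50 nM biotinylated H3K9me3 peptide was read by AlphaScreen. Buffer was PBS pH 7.4 with 0.01% Tween-20. Incubations ran 30 min at room temperature, with 10 ug/mL donor/acceptor beads.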
BAZ2B inh – BAZ2B (human) inhibition; 360,000 compounds, 4.4% hits; Potency, µM (highest dose often 114 µM), actives largely listed as inhibitors; AlphaScreen BAZ2B-H3K14Ac peptide displacement; Q9UIF8; also: nearly all actives have a fitted effect of over 60% in size
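AlphaScreen luminescence quantifies BAZ2B engagement of H3K14Ac peptide; the protein and biotinylated peptide are both at 50 nM final, buffer PBS pH 7.4 with 0.01% Tween-20, all steps at room temperature.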
G9a block – blocks human histone lysine methyltransferase G9a; Q96KQ7; G9a H3K9 monomethylation, AlphaScreen, 2 h; Potency, µM (series often up to 102 µM), usual class: inhibitors; 350,000 compounds, 8.8% hits; also: nearly all actives have a fitted effect of over 75% in size
Target sequence (Q96KQ7 913-1193 limits assumed): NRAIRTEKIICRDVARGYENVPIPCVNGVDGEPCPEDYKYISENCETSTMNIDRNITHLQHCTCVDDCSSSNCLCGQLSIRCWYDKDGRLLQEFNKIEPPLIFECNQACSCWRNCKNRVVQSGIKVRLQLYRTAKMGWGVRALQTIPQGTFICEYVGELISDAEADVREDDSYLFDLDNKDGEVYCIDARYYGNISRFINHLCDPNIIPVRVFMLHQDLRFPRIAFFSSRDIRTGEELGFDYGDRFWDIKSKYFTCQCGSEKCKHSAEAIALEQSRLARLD
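Using a bead-based AlphaScreen, monomethylated H3K9 product from 2 h room-temperature reactions (G9a 20 nM, peptide 500 nM, SAM 20 uM) was detected with 0.5 ug/mL rabbit anti-H3K9me1 antibody.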
Hits are given with their value; n = inactive; u = inconclusive; x = not tested or not shown; ! = a repeat was not active; [ ] = dose if it differs, or a comment. The list is not random: actives were taken first. Their share in the collection is about 12%. Calls follow the shape of the dose curve; as a rule, active = well fitted curve in the direction sought with a large enough effect; inconclusive = small, poorly fitted or top-dose-only effect, or another doubt; inactive = no such curve, though single readings can be large; an effect the other way counts as inactive or inconclusive.

SMILES	Sfp inh	PLK1 PBD block	JMJD2A Tudor inh	HP1b chromo inh	BAZ2B inh	G9a block
COc1cc(-c2nc(-c3ccc4c(c3)-c3ccccc3S4(=O)=O)c(-c3ccccc3)[nH]2)cc(OC)c1OC	n	n	n	n	n	45µM
COc1ccc2[nH]c(C)c(CCNC(=S)Nc3ccccc3OC)c2c1	n	n	u	n	x	56µM
CCc1ccc(/C=C2/SC(=S)N(CCCC(=O)Nc3ccccc3C(=O)O)C2=O)cc1	n	24µM	50µM	n	n	u
CN1C(C)(C)CC(=NO)CC1(C)C	x	n	n	n	x	x
Cc1ccsc1CN1CCC(C(=O)NCc2ccccc2Cl)CC1	u	n	7.9µM	u	n	10µM
Cc1ccccc1C(=O)N1CCC(n2nccc2NC(=O)CCOc2ccccc2)CC1	n	n	n	n	n	x
COc1ccccc1NC(=O)C(=O)NCC(c1ccco1)N1CCc2ccccc21 (stereo not given)	x	n	n	n	n	u
COCCNC(=O)c1ccccc1NC(=O)Cc1ccccc1	n	n	n	n	n	n
COc1ccc2c(C)c(CCC(=O)NCCc3ccccc3)c(=O)oc2c1	x	x	n	n	n	n
C=CCN1c2ccccc2[C@]23C[C@@H](C(=O)OC)N(S(=O)(=O)CCCC)C2=NC(C(=O)OC)=C(C(=O)OC)[C@H]13	n	x	x	x	x	x
O=C(O)C1CSC2(c3ccc(F)cc3)CCC(=O)N12 (stereo not given)	n	n	n	n	n	56µM
Cc1ccc(NC(=O)Cc2nc(CCl)cs2)cc1	n	n	u	n	n	8.9µM
Cc1ccc(C(=O)OCc2nnc(-c3ccccc3)o2)o1	n	u	89µM	n	n	n[0.0925 µM]
OC(c1ccc(Cl)cc1)c1ncc(-c2cccc(C(F)(F)F)c2)[nH]1 (stereo not given)	x	n	x	x	x	x
O=C(c1cccs1)N(Cc1ccco1)c1ccc(O)cc1	x	x	n	n	x	x
COc1ccc(CCNC(=O)C2CCCN(c3ncnc4c3nc3n4CCCCC3)C2)c(OC)c1 (stereo not given)	n	n	n	n	n	n
Cc1cc(/C=C2\SC(=O)N(C)C2=O)c(C)n1-c1ccc(O)cc1	n	n	u	n	50µM	79µM
C/C(=N\Nc1cccc(Cl)c1)c1ccc(-n2ccnc2)cc1	n	n	u	n	u	7.9µM
COc1ccc(C2=NNC(c3cc(Cl)cc4c3OCOC4)C2)c(O)c1 (stereo not given)	n	x	x	x	n	50µM
CCCCc1nc2ccccc2c(NC(=O)CNC(C)(C)C)c1CCC	u	n	10µM	n	50µM	8.9µM
Brc1ccccc1CN1CCN(Cc2c[nH]c3ccccc23)CC1	x	n	0.794µM	39.8µM	x	x
O=C(Nc1ccccc1C(=O)NC(Cc1ccccc1)C(=O)NC1CCCCCC1)c1ccccc1 (stereo not given)	u	27µM	n[11.4 µM]	n	n	n[12.7 µM]
Cc1ccc(NC(=O)CN(C)S(=O)(=O)c2ccc3[nH]c4c(c3c2)CCCC4)c(Cl)c1	x	x	u	n	n	11.2µM
CCC1C(O)=C(c2ccccn2)C(=N)N1c1ccccc1 (stereo not given)	n	n	n	n	u	22µM
O=C(c1ccccc1)N1N=C(c2ccc(F)cc2)CC1c1ccc(F)cc1 (stereo not given)	x	n	n	n	x	x
SMILES	Sfp inh	PLK1 PBD block	JMJD2A Tudor inh	HP1b chromo inh	BAZ2B inh	G9a block
O=C(CNc1cccc2ccccc12)N/N=C/c1ccc(C(=O)O)cc1	n	n	n	n	n	u
Cc1cc2cc(CCNC(=O)c3ccc(Br)o3)c(=O)[nH]c2cc1C	28µM	n	n	n	n	18µM
COc1ccc(C(C)(C)C)cc1NC(=O)COC(=O)c1ccc([N+](=O)[O-])o1	n	29.9µM	20µM	u	u	39.8µM
Cc1ccc(-c2nnc(Nc3ccc(F)cc3)c3ccccc23)cc1S(=O)(=O)N1CCN(C)CC1	x	x	n	n	n	n
CN(C)c1ccc(C(=O)/C=C/c2ccc(Br)cc2)cc1	n	n	n	n	n	u
COc1cc(OC)c(C(=O)CCCCN2CCC3(CC2)NC(=O)NC3=O)cc1NS(=O)(=O)c1ccc(C(F)(F)F)cc1	n	x	x	x	x	n
O=[N+]([O-])c1cccnc1-n1cnc2ccccc21	10µM	n	n	n	n	45µM
COc1ccc(S(=O)(=O)c2c(Nc3ccc(C)cc3C)sc(C(=O)c3ccc(F)cc3)c2N)cc1	x	x	n	n	n	u
Cc1ccc[n+](-c2nc3ccccc3nc2C(=C=[N-])C#N)c1	n	n	n	n	u	50µM!
CCOC(=O)N1CCN(c2nc(-c3ccc(Cl)cc3)cs2)CC1	u	n	n	n	n	11µM
COC(=O)c1c(NC(=O)c2cc(=O)c3cc(C)cc(C)c3o2)sc2c1CCC2	x	x	n	n	n	n
Cc1cccc(N2CCN(C(=O)Cn3nc(C)n4cccc4c3=O)CC2C)c1 (stereo not given)	n	n	n	n	n	n
CCOC(=O)c1c(NC(=O)C(C)Sc2cccc[n+]2[O-])sc2c1CCN(Cc1ccccc1)C2 (stereo not given)	n	n	u	n	n	8.91µM
Cc1cccc(N2CCN(S(=O)(=O)c3cccc4nonc34)CC2C)c1 (stereo not given)	n	n	u	n	x	35µM
O=C(O)c1ccccc1NN=C1CCCCC1	n	n	u	n	n	8.9µM
C[C@H](NC(=O)[C@@H](N)Cc1ccc(O)cc1)C(=O)NCC(=O)N[C@H]1CSSC[C@@H](C(=O)O)NC(=O)[C@H](CO)NC(=O)[C@H]([C@@H](C)O)NC(=O)[C@H](Cc2ccccc2)NC(=O)[C@H]([C@@H](C)O)NC(=O)[C@H](CCCCN)NC(=O)[C@H](Cc2c[nH]c3ccccc23)NC(=O)[C@H](Cc2ccccc2)NC(=O)[C@H](Cc2ccccc2)NC(=O)[C@H](CC(N)=O)NC(=O)[C@H](CCCCN)NC1=O	n	x	x	x	x	x
Cc1ccc(NC(=O)c2cc(C)nc3ccccc23)cc1	n	n	n	n	n	n
O=C(NC(Cc1ccccc1)C(=O)O)/C(=C\c1ccc(Cl)cc1)NC(=O)c1ccco1 (stereo not given)	n	n	n	n	n	79µM
Cc1ccc2c(C)c(C(=O)N(Cc3ccc(Cl)cc3)C3CCS(=O)(=O)C3)oc2c1 (stereo not given)	x	x	n	n	n	n
CC(S(=O)(=O)c1ccccc1)S(=O)(=O)c1ccccc1	x	n	x	x	x	x
Cc1ccc(C)c(OCCC(=O)OCC(=O)NCCc2ccc(S(N)(=O)=O)cc2)c1	x	n	n	n	n	n
COc1ccccc1N1CCN(C(=O)CSc2ncccc2-c2nc3ccccc3[nH]2)CC1	n	n	n	n	n	44.7µM
CCC(C)NC(=O)C(NS(=O)(=O)c1ccc2c(c1)c(=O)n(C)c(=O)n2C)c1ccccc1 (stereo not given)	n	n	n	n	n	n
COC(=O)c1cccc(N2C(=O)c3ccccc3S2(=O)=O)c1	n	n	n	n	n	56.2µM
CC1=C2C(CCS2(=O)=O)CC2(C1)C(=O)OC(C)(C)OC2=O (stereo not given)	n	n	n	n	n	50µM
Clc1cccc(OCCN2CCNCC2)c1	n	n	18µM	u	n	14µM
CN(C)CCNc1ncnc2c1ncn2[C@H]1CN(CCc2ccccc2)C[C@@H](CO)O1	x	n	x	x	x	x
O=C(C1CCN(Cc2ccc(F)cc2)CC1)N(CCO)Cc1ccccc1	n	n	3.55µM	n	n	u
Cn1cc(-c2cccc(C(F)(F)F)c2)cc(C#N)c1=O	n	n	n	n	n	n
